# Measured values as given in PubChem BioAssay (NCATS).
# Inconclusive results are not listed. Active and inactive are the calls of the source. Unless noted, the rule behind the calls is not given here. Non-standard residues stand in square brackets, D forms with d. Residues, ends and D or L forms follow the SMILES beside them. Orn = NCCC[C@H](N)C(=O)O
# Assay: qHTS Assay for Identifying Gametocytocidal Compounds (AID 743244; active = well fitted curve in the direction sought with a large enough effect; note: potency is the fitted concentration of half-maximal effect;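 for max response: % is set by controls: 0 for no effect and ±100 for the full control effect; actives lower the fluorescent signal which means gametocytes are killed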)
# Conditions: P. falciparum 3D7 stage III-V gametocytes, alamarBlue, 72 h; max response: stronger effect = lower value
# Outline: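 Compounds are pinned into medium, gametocytes (stage III–V, 3D7, 20,000 cells/well) added, and plates held 72 h at 37 °C in 5% CO2. AlamarBlue follows for 24 h before fluorescence reading.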
Compound,Potency,max response
COc1ccc(C[C@H](N)C(=O)N[C@H]2[C@@H](O)[C@H](n3cnc4c(N(C)C)ncnc43)O[C@@H]2CO)cc1,1050 nM (active),
CC(NNC(=O)c1ccccc1)c1ccccc1 (stereo not given),,-2.82% (inactive)
CCCCC(=O)O[C@]1(C(=O)CO)[C@H](C)C[C@H]2[C@@H]3CCC4=CC(=O)C=C[C@]4(C)[C@@]3(F)[C@@H](O)C[C@@]21C,,12.3% (inactive)
CC(Oc1ccccc1)C(=O)N[C@@H]1C(=O)N2[C@@H]1SC(C)(C)[C@@H]2C(=O)O (stereo not given in full),,15.7% (inactive)
CCCCCCCCCCCCCCCC(=O)OCC(COC(=O)CCCCCCCCCCCCCCC)OC(=O)CCCCCCCCCCCCCCC,,4.37% (inactive)

# Assay: qHTS profiling for inhibitors of Plasmodium falciparum (3D7) proliferation (AID 743322);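 note: infected erythrocytes exposed to compound for 72 h before lysis; 100% = DMSO vehicle wells and 0% = 0.29 µM artemisinin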
# Conditions: P. falciparum 3D7 proliferation; at 28.7 µM (top of the series) unless noted
# Outline: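 Erythrocytes infected with P. falciparum (0.3% parasitemia, 2.5% hematocrit) incubated with compounds 72 h at 37 C, 5% CO2. Lysis with saponin/Triton buffer containing SYBR Green I, overnight at room temperature in the dark; DNA fluorescence (485/535 nm) normalised to 0.29 uM artemisinin and DMSO.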
row,Compound,remaining parasite growth % (stronger effect = lower value)
1,CC(C)C[C@@H]1NC(=O)[C@H](CCCN)NC(=O)[C@H](C(C)C)NC(=O)[C@@H]2CCCN2C(=O)[C@@H](Cc2ccccc2)NC(=O)[C@H](CC(C)C)NC(=O)[C@H](CCCN)NC(=O)[C@H](C(C)C)NC(=O)[C@@H]2CCCN2C(=O)[C@@H](Cc2ccccc2)NC1=O (cyclo(V[Orn]L[dF]PV[Orn]L[dF]P)),-2.61%
2,C[C@@H]1CCC2[C@@H](C)[C@@H](O)O[C@@H]3O[C@@]4(C)CC[C@@H]1[C@@]23OO4 (stereo not given in full),-0.537%
3,CCCC(=O)O[C@]1(C(=O)CCl)[C@H](C)C[C@@H]2[C@H]3CCC4=CC(=O)C=C[C@]4(C)[C@@]3(F)C(=O)C[C@@]21C,0.271%
4,CN1CCC(CN2c3ccccc3Sc3ccccc32)C1 (stereo not given),32.6%
5,CCN(CC)Cc1cc(Nc2ccnc3cc(Cl)ccc23)ccc1O,1.29% [at 9.63 µM]

# Assay: qHTS profiling for inhibitors of Plasmodium falciparum (DD2) proliferation (AID 743323)
# Conditions: lower = more inhibition; at 28.7 µM (top of the series) unless noted
# Outline: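 Parasite DNA quantified by SYBR Green fluorescence (ex 485, em 535 nm) after saponin/Triton lysis and overnight dark incubation. Cultures: 0.3% parasitemia, 2.5% hematocrit, 72 h, 37 C; data scaled between DMSO and 0.29 uM artemisinin.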
row,Compound,"activity, percent of control"
1,CC(C)C[C@@H]1NC(=O)[C@H](CCCN)NC(=O)[C@H](C(C)C)NC(=O)[C@@H]2CCCN2C(=O)[C@@H](Cc2ccccc2)NC(=O)[C@H](CC(C)C)NC(=O)[C@H](CCCN)NC(=O)[C@H](C(C)C)NC(=O)[C@@H]2CCCN2C(=O)[C@@H](Cc2ccccc2)NC1=O (cyclo(V[Orn]L[dF]PV[Orn]L[dF]P)),-0.499%
2,C[C@@H]1CCC2[C@@H](C)[C@@H](O)O[C@@H]3O[C@@]4(C)CC[C@@H]1[C@@]23OO4 (stereo not given in full),-0.207%
3,CCCC(=O)O[C@]1(C(=O)CCl)[C@H](C)C[C@@H]2[C@H]3CCC4=CC(=O)C=C[C@]4(C)[C@@]3(F)C(=O)C[C@@]21C,1.4%
4,CN1CCC(CN2c3ccccc3Sc3ccccc32)C1 (stereo not given),26.9%
5,CCN(CC)Cc1cc(Nc2ccnc3cc(Cl)ccc23)ccc1O,2.43% [at 9.63 µM]
